Laboratory results published in PubChem BioAssay AID504782 (NMMLSC, 2011).
Some of the results follow. Unmarked numbers belong to inactive results. Active and inactive are the calls of the source.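 The calls were made as follows: active = inhibition of aptamer binding above 40%, about triple the noise seen with nonglowing compounds, on plates passing quality control; inactive = the rest.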

The compounds below were run against Beta-adrenergic receptor kinase 1 (Homo sapiens) (UniProt P25098) (assay: GRK2 aptamer-displacing inhibitors, hit retest, confirmation, biochemical, cherry pick 2, bead flow cytometry (AID 504782;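 as to inhibition of aptamer binding: negative values mostly come from compounds that fluoresce themselves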)). Conditions: bead-bound GRK2, FAM-aptamer displacement; at 10 µM, active compounds read high.
Chain of Beta-adrenergic receptor kinase 1 (Homo sapiens) (P25098 whole entry, looked up): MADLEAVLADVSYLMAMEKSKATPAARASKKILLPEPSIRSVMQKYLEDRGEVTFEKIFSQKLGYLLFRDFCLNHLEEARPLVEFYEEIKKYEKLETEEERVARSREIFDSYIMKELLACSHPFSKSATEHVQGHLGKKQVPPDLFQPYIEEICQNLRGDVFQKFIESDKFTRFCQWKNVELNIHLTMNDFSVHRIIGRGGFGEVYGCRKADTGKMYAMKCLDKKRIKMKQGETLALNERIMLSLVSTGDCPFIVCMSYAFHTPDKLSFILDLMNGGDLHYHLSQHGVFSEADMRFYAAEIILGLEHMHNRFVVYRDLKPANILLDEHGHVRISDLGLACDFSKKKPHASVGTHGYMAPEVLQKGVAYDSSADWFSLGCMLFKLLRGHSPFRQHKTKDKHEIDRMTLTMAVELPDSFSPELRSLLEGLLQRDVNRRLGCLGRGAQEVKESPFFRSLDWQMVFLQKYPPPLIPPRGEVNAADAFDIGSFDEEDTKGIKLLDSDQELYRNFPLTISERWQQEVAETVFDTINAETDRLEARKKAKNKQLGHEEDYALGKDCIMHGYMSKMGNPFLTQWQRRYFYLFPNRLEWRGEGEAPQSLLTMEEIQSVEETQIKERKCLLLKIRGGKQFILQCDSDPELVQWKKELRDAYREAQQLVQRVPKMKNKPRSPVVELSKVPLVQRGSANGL
`CC(=O)c1ccc(N2CCN(C(=O)c3ccc4nc[nH]c4c3)CC2)cc1` was tested, and the inhibition of aptamer binding was -5.06%.
For `CCN1CCN(C(=O)N[C@@H](C(=O)N[C@@H]2C(=O)N3C(C(=O)O)=C(CSc4nnnn4C)CS[C@H]23)c2ccc(O)cc2)C(=O)C1=O`, the inhibition of aptamer binding was -21.6%.
`CCOc1ccc(OCC)c(NC(=O)CCS(=O)(=O)c2ccc(C)cc2)c1` showed an inhibition of aptamer binding of -1.15%.
`CC1Sc2ccc(S(=O)(=O)CCC(=O)NCc3ccccc3Cl)cc2NC1=O` (stereo not given) was tested, and the inhibition of aptamer binding was 2.07%.
`COc1ccc(Cl)cc1NC(=O)CCS(=O)(=O)c1cc2c(cc1C)NC(=O)CO2` gave an inhibition of aptamer binding of -12.2%.
With `COc1cc([N+](=O)[O-])cc([N+](=O)[O-])c1NC(=O)N1CCOCC1` the inhibition of aptamer binding was 8.51%.
Compound `O=C(CCS(=O)(=O)c1ccccc1)NC1CCCC1` has an inhibition of aptamer binding of 1.15%.
`Cc1ccc(S(=O)(=O)CC(=O)Nc2sc(C)c(C)c2C(N)=O)cc1` showed an inhibition of aptamer binding of -39.3%.
`COc1ccc(Cl)cc1NC(=O)CCS(=O)(=O)c1ccc(Br)cc1` was tested, and the inhibition of aptamer binding was 75.5% (active).
For `CN=C(Nc1cccc(S(=O)(=O)N2CCOCC2)c1)c1ccccc1`, the inhibition of aptamer binding was -13.4%.
Compound `Cc1nnc(SCC(=O)N2c3ccccc3C(C)(c3ccc(Cl)cc3)CC2(C)C)s1` (stereo not given) has an inhibition of aptamer binding of 14.7%.
`CCOCCCNC(=O)c1ccc(CS(=O)(=O)c2cccc(C(F)(F)F)c2)o1` gave an inhibition of aptamer binding of 8.74%.
For `CCc1nn(CCCN2CCN(c3cccc(Cl)c3)CC2)c(=O)n1CCOc1ccccc1`, the inhibition of aptamer binding was 4.83%.
`NC(=O)[C@H]1CC2(CC(c3cccc(NC(=O)[C@H]4CCC(=O)N4)c3)=NO2)CN1C(=O)c1ccccc1C(=O)c1ccccc1` (stereo not given in full) was tested, and the inhibition of aptamer binding was -25.8%.
In the case of `O=C(NCCCN1CCCCCC1)c1ccc(N2CCCC2=O)cc1`, the inhibition of aptamer binding is reported as -112%.
With `O=C(C1CCCN(S(=O)(=O)c2ccc([N+](=O)[O-])cc2)C1)N1CCCCC1` (stereo not given) the inhibition of aptamer binding was -14.3%.
`O=[N+]([O-])c1ccccc1S(=O)(=O)Nc1cccc2cccnc12` gave an inhibition of aptamer binding of 7.36%.
`O=C(NC1C2CC3CC(C2)CC1C3)c1ccc(N2CCNCC2)c([N+](=O)[O-])c1` (stereo not given) gave an inhibition of aptamer binding of -5.52%.
For `CCC(C)(C(=O)NC1CCCCC1)N(C)C(=O)c1ccc2c(c1)OCO2` (stereo not given), the inhibition of aptamer binding was -12.4%.
Work on `CC1CCN(C(=S)NC2CC3CCC2C3)CC1` (stereo not given) yielded an inhibition of aptamer binding of -12.2%.
Work on `COc1cccc(OC)c1C(=O)Nc1ccc(Cc2ccncc2)cc1` yielded an inhibition of aptamer binding of -1.61%.
`CCOC(=O)C1=C(N)N(c2ccc(C)cc2)C2=C(C(=O)CCC2)C1c1cccs1` (stereo not given) was tested, and the outcome was “inactive”.
For `COc1ccccc1C(=O)N(Cc1ccc(C)o1)C1CCS(=O)(=O)C1` (stereo not given), the inhibition of aptamer binding was 10.1%.
`COCCn1c(N)c(NCc2ccccc2)c(=O)[nH]c1=O` was tested, and the inhibition of aptamer binding was -165%.
For `CCOCCc1c(O)nc(SCC(=O)NCc2ccco2)[nH]c1=O`, the inhibition of aptamer binding was -20.9%.
